Data taken from PubChem BioAssay.
Inconclusive results are not listed. The source made the active and inactive calls.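 Rule for the calls, unless noted: active = inhibition above 54%, about 3 SD of non-fluorescent compounds; inactive = the rest.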

Columns and labels:
[1] = yeast TOR pathway RPL19A-GFP modulators, primary screen, cell-based, S. cerevisiae, multiplex flow cytometry (AID 1862; in the data active = percent of DMSO control GFP below about 86%;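 note: lower values mimic rapamycin by blocking the RPL19A rise seen in DMSO cells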); settings: S. cerevisiae RPL19A-GFP strain, flow cytometry fluorescence, 3 h; at 10 µM; stronger effect = lower value
[2] = modulators of MEP2-GFP levels in yeast, primary screen, S. cerevisiae, multiplex flow cytometry (AID 1867;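 active = GFP response, as percent of the DMSO control, above the screen-wide mean plus 3 SD, about 139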;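 note: median GFP channel fluorescence of barcode-gated MEP2-GFP cells measured by flow cytometry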); settings: S. cerevisiae MEP2-GFP strain, 3 h, at 10 µM, stronger effect = higher value, 100% means same as DMSO wells
[3] = modulators of CIT2-GFP expression in yeast, primary screen, S. cerevisiae, GFP fusion, multiplex flow cytometry (AID 1870;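 active = percent response above a set limit, the screen-wide mean plus 3 SD, cut at about 130% in these data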;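 note: barcoded CIT2-GFP strain pooled with four other GFP strains with rapamycin as positive control; median GFP fluorescence per well over plate mean of DMSO wells so 100% = DMSO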); settings: 3 h, at 10 µM, stronger effect = higher value
[4] = modulators of LAP4-GFP expression in yeast, primary screen, S. cerevisiae, multiplex flow cytometry (AID 1873;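 active = GFP signal, as percent of the solvent control, above the screen mean plus 3 SD, about 149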); settings: 3 h, at 10 µM, stronger effect = higher value
[5] = modulators of AGP1-GFP expression in yeast TOR pathway, primary screen, cell-based, multiplex flow cytometry, S. cerevisiae (AID 1887;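 active = GFP signal above the screen-wide mean plus 3 SD, that is over about 124.5% of the solvent control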;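 note: AGP1-GFP fusion strain of S. cerevisiae within a five-strain barcoded multiplex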); settings: 3 h, at 10 µM, stronger effect = higher value
[6] = inhibitors of CD8+ T cell-vesicle binding, pilot screen, LFA-1/ICAM-1 modulator project, MLPCN validation set, flow cytometry (AID 2523;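 active = response below a set limit, under 55% cells CD8-positive and vesicle-bound, and CD8 cells' 90th-percentile brightness under 279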;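 for vesicle binding response: mean PE anti-B7-1 fluorescence of CD8+ cells relative to row control; 100% = QL9-loaded vesicles with DMSO vehicle in the same plate row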); settings: 2C mouse CD8+ T cells, at 7 µM, stronger effect = lower value; double positive events: measured here: CD8+/vesicle+ event percentage
[7] = molecular target: Integrin beta-1 (Homo sapiens) + Integrin alpha-4 (Homo sapiens) (UniProt P13612+P05556); experiment: inhibition of HUTS-21 binding to VLA-4, pilot screen, VLA-4 allosteric modulator project, U937 cells, HUTS-21 mAb, flow cytometry, validation set (AID 2674;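 active = inhibition above 50%, about 3 SD of the validation set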;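 note: antibody binding induced by the VLA-4 ligand LDV present at three times its Kd; 0% = LDV ligand with antibody and no compound and 100% = antibody without LDV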); settings: HUTS-21 LIBS mAb binding, at 6.7 µM, stronger effect = higher value, binding induced by LDV ligand
Sequence of Integrin beta-1 (Homo sapiens) + Integrin alpha-4 (Homo sapiens) (P05556 whole entry, looked up): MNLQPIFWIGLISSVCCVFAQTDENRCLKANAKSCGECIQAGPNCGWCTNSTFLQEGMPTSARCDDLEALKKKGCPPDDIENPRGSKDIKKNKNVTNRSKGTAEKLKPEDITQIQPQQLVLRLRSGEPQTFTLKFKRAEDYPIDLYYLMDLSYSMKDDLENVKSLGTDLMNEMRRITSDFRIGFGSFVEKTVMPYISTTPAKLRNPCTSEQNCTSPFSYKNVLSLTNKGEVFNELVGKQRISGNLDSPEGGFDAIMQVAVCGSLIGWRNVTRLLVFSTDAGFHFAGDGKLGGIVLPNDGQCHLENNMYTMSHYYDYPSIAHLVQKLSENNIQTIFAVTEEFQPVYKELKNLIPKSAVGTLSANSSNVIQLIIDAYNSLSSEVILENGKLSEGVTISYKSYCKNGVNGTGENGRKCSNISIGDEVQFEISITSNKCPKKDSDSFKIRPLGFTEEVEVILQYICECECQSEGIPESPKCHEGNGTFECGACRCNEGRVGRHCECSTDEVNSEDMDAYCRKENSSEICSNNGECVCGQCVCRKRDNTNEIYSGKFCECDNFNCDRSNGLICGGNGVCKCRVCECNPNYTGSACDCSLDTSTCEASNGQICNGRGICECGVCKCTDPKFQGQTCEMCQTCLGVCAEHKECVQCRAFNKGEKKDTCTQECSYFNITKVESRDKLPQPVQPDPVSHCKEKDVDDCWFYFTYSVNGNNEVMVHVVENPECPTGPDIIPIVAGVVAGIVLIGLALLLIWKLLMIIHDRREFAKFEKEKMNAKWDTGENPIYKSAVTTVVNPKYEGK
Sequence of Integrin beta-1 (Homo sapiens) + Integrin alpha-4 (Homo sapiens) (P13612 whole entry, looked up): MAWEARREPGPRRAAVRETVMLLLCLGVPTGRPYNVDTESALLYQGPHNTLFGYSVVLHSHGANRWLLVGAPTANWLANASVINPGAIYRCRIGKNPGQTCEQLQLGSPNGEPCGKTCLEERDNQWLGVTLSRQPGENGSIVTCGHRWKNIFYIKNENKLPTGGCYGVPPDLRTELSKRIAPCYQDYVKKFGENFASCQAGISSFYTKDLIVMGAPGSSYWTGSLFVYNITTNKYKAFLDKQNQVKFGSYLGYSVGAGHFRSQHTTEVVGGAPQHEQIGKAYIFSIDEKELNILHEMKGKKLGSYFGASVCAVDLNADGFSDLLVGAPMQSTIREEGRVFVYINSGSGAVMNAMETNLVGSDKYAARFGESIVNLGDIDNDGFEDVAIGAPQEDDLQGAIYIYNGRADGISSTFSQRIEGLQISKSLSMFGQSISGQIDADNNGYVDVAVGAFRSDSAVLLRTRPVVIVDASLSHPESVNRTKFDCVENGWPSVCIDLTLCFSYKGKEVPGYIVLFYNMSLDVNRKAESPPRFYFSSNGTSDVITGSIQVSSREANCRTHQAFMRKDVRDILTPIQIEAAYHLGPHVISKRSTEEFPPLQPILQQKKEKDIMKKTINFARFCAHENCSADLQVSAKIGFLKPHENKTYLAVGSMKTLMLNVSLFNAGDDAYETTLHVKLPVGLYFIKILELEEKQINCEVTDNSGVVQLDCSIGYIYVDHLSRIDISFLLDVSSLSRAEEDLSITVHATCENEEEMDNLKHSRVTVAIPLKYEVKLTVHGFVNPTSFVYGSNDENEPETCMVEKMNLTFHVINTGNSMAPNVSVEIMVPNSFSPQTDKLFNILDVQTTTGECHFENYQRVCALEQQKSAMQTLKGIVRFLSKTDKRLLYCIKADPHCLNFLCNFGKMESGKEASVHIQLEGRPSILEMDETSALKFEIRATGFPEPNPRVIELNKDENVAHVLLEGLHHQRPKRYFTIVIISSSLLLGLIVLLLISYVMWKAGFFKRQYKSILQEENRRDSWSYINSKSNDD

[8] = superoxide lowering in aged yeast cells, pilot screen, validation compound set (AID 2706;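 active = superoxide response below 65% of plate, a cut near 3 SD across the whole screen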;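 note: yeast exposed to compound for one week at 30 degrees C before staining; 100% = mean of all compound wells on the same plate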); settings: S. cerevisiae aging, superoxide DHE fluorescence; at 10 µM; stronger effect = lower value
[9] = molecular target: Beta-adrenergic receptor kinase 1 (Homo sapiens) (UniProt P25098); experiment: GRK2 binders displacing RNA aptamer, biochemical, validation, human GRK2, bead flow cytometry (AID 488806;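 active = aptamer binding inhibition above 30%, about 3 SD of noise from non-fluorescent compounds; inactive = inhibition at or below 30%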); settings: bead-bound GRK2, FAM-aptamer displacement, at 10 µM, stronger effect = higher value
Sequence of Beta-adrenergic receptor kinase 1 (Homo sapiens) (P25098 whole entry, looked up): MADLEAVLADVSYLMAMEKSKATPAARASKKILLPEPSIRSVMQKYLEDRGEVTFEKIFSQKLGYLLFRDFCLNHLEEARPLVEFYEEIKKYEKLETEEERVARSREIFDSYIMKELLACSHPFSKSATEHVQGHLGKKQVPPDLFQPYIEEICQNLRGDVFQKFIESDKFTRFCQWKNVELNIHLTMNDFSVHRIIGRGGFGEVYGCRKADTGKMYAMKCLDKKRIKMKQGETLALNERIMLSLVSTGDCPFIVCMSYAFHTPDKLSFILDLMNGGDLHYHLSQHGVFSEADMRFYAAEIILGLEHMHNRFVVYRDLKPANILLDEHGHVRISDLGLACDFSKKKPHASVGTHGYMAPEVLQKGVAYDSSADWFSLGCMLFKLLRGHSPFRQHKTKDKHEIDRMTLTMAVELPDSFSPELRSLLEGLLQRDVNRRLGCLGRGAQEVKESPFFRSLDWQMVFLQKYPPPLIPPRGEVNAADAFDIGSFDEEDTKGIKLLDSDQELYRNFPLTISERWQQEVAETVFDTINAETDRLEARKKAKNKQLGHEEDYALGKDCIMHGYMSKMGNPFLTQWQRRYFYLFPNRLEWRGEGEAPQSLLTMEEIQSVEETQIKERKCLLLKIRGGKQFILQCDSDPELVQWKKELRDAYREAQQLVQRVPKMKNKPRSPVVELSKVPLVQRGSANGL

[10] = molecular target: Beta-2 adrenergic receptor (Homo sapiens) (UniProt P07550); experiment: beta2AR agonists driving receptor internalization, pilot screen, cell-based, FAP fluorogen, flow cytometry, validation set (AID 504459;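 active = percent response above 42, roughly 3 SD of non-fluorescent test compounds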;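 note: agonist-driven loss of surface beta2AR via internalization measured by FAP dye flow cytometry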); settings: Am2.2-beta2AR cells, FAP surface receptor flow cytometry; at 10 µM; stronger effect = higher value
Sequence of Beta-2 adrenergic receptor (Homo sapiens) (P07550 whole entry, looked up, the tested form may be a part): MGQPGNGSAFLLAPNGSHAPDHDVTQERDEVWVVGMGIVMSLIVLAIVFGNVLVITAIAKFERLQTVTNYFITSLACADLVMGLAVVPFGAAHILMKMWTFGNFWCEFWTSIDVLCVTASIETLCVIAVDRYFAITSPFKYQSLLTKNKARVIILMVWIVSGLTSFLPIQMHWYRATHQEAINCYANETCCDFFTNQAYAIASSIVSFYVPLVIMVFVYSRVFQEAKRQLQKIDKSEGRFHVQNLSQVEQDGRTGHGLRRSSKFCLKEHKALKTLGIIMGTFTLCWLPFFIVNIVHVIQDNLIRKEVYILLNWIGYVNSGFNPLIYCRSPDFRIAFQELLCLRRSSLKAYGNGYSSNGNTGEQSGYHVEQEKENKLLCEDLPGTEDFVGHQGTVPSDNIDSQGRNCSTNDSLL

[11] = molecular target: AP-2 complex subunit beta (Homo sapiens) (UniProt P63010); experiment: inhibitors of arrestin peptide binding to AP2, pilot screen, biochemical, validation set, GST-AP2 beads, flow cytometry (AID 504541); settings: FITC arrestin peptide, at 10 µM, stronger effect = higher value, AP2 beta2 appendage fragment, R879A mutant;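 note: AP2 carries R879A mutation and is captured from E. coli lysate; bead-bound FITC arrestin peptide fluorescence measuring arrestin peptide binding to AP2; 0% = DMSO wells and 100% = excess unlabeled arrestin peptide control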
Sequence of AP-2 complex subunit beta (Homo sapiens) (P63010 whole entry, looked up, the tested form may be a part, one chain of several): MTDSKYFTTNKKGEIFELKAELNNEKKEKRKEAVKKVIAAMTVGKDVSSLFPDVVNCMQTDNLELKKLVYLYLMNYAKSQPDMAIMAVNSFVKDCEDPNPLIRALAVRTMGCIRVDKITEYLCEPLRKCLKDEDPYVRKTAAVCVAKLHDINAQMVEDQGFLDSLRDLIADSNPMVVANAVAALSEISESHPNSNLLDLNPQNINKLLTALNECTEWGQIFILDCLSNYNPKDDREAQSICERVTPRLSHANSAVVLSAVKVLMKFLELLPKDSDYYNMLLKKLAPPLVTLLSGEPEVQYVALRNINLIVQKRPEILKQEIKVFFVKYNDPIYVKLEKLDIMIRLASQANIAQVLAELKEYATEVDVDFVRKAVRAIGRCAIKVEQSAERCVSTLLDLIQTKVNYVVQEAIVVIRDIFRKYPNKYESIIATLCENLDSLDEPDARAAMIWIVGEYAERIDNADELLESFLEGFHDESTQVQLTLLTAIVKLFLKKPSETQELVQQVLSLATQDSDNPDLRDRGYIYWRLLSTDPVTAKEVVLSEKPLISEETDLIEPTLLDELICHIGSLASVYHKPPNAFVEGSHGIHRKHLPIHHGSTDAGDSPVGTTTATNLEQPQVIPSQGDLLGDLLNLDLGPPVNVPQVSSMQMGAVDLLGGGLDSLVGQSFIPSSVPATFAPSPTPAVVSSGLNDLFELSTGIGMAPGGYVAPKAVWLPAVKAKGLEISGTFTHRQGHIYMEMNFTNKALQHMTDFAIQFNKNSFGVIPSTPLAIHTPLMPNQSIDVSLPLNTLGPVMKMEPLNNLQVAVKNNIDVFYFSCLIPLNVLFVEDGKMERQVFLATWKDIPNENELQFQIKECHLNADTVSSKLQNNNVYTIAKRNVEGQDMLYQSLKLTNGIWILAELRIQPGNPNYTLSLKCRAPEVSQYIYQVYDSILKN

[12] = yeast V-ATPase proton transport modulators, S. cerevisiae, pHLuorin, HTS validation (AID 504600; in the data active = response above about 15%;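 note: plate controls were DMSO for no effect and reference compound for full effect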); settings: S. cerevisiae pHLuorin cytosolic pH, at 10 µM, stronger effect = higher value
[13] = system: anti-desmoglein-3 scFv antibody binding to human DSG3; experiment: inhibitors of anti-DSG3 scFv binding to DSG3, pilot screen, biochemical, validation compound set, bead-based, flow cytometry (AID 588368;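 active = binding below the plate cutoff, the plate median minus 3 SD, with a reading above zero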;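 note: signal is the median channel fluorescence of bead-bound GFP antibody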); settings: Protein G beads, DSG3-Fc, scFv-GFP binding, at 10 µM, stronger effect = lower value
[14] = inhibitors of fungal efflux pumps CDR1, CDR2, MDR1, pilot screen, validation compound set, multiplex, phenotypic (AID 588506;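 active = efflux inhibition above 0.42, the validation set average plus 4 SD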;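 note: Nile Red retained in cells so higher fluorescence means more efflux inhibition; 0 = negative control wells and 1 = enniatin B 25 µM full block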); settings: S. cerevisiae pump-expressing triplex, Nile Red efflux flow cytometry; at 10 µM; stronger effect = higher value; the pumps come from Candida albicans
[15] = molecular target: ATP-binding cassette sub-family B member 6 (Homo sapiens) (UniProt Q9NP58); experiment: ABCB6 transporter inhibitors, pilot screen, K562-ABCB6 cells, flow cytometry, validation set (AID 588550;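 active = inhibition above the screen-wide mean plus 3 SD, about 51%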;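 note: 0% = DMSO wells and 100% = benzethonium chloride 70 µM positive control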); settings: K562-ABCB6 porphyrin accumulation, 1 h, at 10 µM, stronger effect = higher value
Sequence of ATP-binding cassette sub-family B member 6 (Homo sapiens) (Q9NP58 whole entry, looked up): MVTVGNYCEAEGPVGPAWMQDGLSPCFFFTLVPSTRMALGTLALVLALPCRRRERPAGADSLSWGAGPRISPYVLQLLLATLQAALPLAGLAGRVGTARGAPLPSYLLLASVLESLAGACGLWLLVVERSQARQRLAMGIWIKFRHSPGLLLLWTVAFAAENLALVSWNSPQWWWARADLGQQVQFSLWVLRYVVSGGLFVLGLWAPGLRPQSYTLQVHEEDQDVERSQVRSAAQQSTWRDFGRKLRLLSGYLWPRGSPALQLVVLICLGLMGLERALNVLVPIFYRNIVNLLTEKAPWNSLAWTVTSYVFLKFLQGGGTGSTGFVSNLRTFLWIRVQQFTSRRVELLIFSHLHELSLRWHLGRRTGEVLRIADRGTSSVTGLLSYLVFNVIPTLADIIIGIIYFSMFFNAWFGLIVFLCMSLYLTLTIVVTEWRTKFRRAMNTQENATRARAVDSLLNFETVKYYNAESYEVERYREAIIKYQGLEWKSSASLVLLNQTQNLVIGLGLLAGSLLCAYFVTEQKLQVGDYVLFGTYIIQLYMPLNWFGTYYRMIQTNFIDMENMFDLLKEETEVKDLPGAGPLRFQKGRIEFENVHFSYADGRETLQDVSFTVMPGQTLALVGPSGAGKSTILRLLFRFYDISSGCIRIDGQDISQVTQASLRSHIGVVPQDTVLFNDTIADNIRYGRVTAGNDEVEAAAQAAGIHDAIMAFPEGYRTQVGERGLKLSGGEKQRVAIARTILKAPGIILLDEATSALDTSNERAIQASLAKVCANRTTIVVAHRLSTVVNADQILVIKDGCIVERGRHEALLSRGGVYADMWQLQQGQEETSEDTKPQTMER

[16] = promoters of myeloid differentiation in arrested cells, primary screen, cell-based, GFP/MAC1 double positive, flow cytometry, validation set (AID 588685;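 active = differentiation response of at least 50%, scaled between solvent and reference control, from cells with both markers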;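 note: compound exposure lasts four days before antibody staining and flow analysis; 0% = DMSO wells and 100% = 5 µM fulvestrant positive control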); settings: ER-HoxA9 marrow cells, stronger effect = higher value, normalized: vehicle 0, fulvestrant 100

Structure (SMILES) | percent of DMSO control GFP [1] | GFP response vs DMSO [2] | percent response of DMSO control [3] | GFP response vs DMSO [4] | GFP response, % of DMSO [5] | double positive events [6] [%] | vesicle binding response [6] | inhibition [7] | superoxide response (% of plate) [8] | aptamer binding inhibition [9] | response [10] | inhibition [11] | response [12] | binding (% of control) [13] | efflux inhibition (fraction of control) [14] | inhibition [15] | differentiation response [16]
CC1(C)CC(=O)C(C2=NC(C)(C)Cc3ccccc32)=C(O)C1 | 103% (inactive) | 100% (inactive) | 108% (inactive) | 92.7% (inactive) | 101% (inactive) | 59.3 | 48.2% (inactive) | -2.53% (inactive) | 103% (inactive) | 4% (inactive) | -9.99% (inactive) | 17.9% (inactive) | 1.49% (inactive) | 91.7% (inactive) | 0.14 (inactive) | 13% (inactive) | -4.64% (inactive)
Cc1cn([C@H]2C=C[C@@H](CO)O2)c(=O)[nH]c1=O | 101% (inactive) | 104% (inactive) | 94.2% (inactive) | 92% (inactive) | 93.5% (inactive) | 65.8 | 705% (inactive) | 16.1% (inactive) | 94.6% (inactive) | 3% (inactive) | -6.71% (inactive) | -12% (inactive) | 3.71% (inactive) | 101% (inactive) | 0.02 (inactive) | 3% (inactive) | 1.22% (inactive)
CCc1nc2ccccc2n1Cc1ccc(OC)c(OC)c1 | 98.1% (inactive) | 99.6% (inactive) | 95.7% (inactive) | 107% (inactive) | 109% (inactive) | 60.7 | 132% (inactive) | 3.14% (inactive) | 105% (inactive) | 3% (inactive) | -19% (inactive) | 7.51% (inactive) | 2.99% (inactive) | 89.6% (inactive) | 0 (inactive) | 2% (inactive) | 18.7% (inactive)
CCOc1ccc2nc(N/C(N)=N/S(C)(=O)=O)nc(C)c2c1 | 90.6% (inactive) | 132% (inactive) | 107% (inactive) | 84.7% (inactive) | 93.8% (inactive) | 67.9 | 174% (inactive) | -3.24% (inactive) | 98.7% (inactive) | 3% (inactive) | -5.51% (inactive) | 35.3% (inactive) | -5.13% (inactive) | 95% (inactive) | 0.05 (inactive) | 0% (inactive) | 3.28% (inactive)
CCCC(=O)O[C@]1(C(=O)COC(C)=O)CC[C@H]2[C@@H]3C[C@H](F)C4=CC(=O)C=C[C@]4(C)[C@@]3(F)[C@@H](O)C[C@@]21C | 96.9% (inactive) | 114% (inactive) | 109% (inactive) | 107% (inactive) | 103% (inactive) | 60.2 | 1090% (inactive) | -13.2% (inactive) | 112% (inactive) | 3% (inactive) | 4.32% (inactive) | 24.1% (inactive) | -0.33% (inactive) | 105% (inactive) | -0.06 (inactive) | 2% (inactive) | 1.93% (inactive)
COc1c2c(nc3occc13)C(CC=C(C)C)(OC)C(O)CC2 (stereo unspecified) | 89.1% (inactive) | 131% (inactive) | 110% (inactive) | 95.7% (inactive) | 98.2% (inactive) | 63.2 | 144% (inactive) | -4.21% (inactive) | 95.4% (inactive) | 6% (inactive) | 3.58% (inactive) | -9.37% (inactive) | -1.04% (inactive) | 103% (inactive) | 0.01 (inactive) | 11% (inactive) | 3.28% (inactive)
COc1ccc(CCn2c(C)nc3c(c(=O)c4ccccc4n3C)c2=O)cc1 | 98.6% (inactive) | 102% (inactive) | 103% (inactive) | 104% (inactive) | 116% (inactive) | 61.1 | 155% (inactive) | -8.78% (inactive) | 96.8% (inactive) | 5% (inactive) | -29.5% (inactive) | 7.96% (inactive) | 7.85% (inactive) | 101% (inactive) | 0.21 (inactive) | 5% (inactive) | 16.7% (inactive)
CCN1C(=O)C(CC(=O)Nc2ccc(OC)cc2)N(CCc2ccc(F)cc2)C1=S (stereo unspecified) | 96.9% (inactive) | 98.5% (inactive) | 93.9% (inactive) | 124% (inactive) | 96.2% (inactive) | 60.7 | 292% (inactive) | -3.16% (inactive) | 102% (inactive) | 2% (inactive) | 5.66% (inactive) | 50.8% (inactive) | -3.51% (inactive) | 102% (inactive) | 0.19 (inactive) | 3% (inactive) | 8.8% (inactive)
CN(C)CCC(c1ccc(Cl)cc1)c1ccccn1 (stereo unspecified) | 99% (inactive) | 120% (inactive) | 108% (inactive) | 78.7% (inactive) | 87.5% (inactive) | 56.3 | 215% (inactive) | -7.12% (inactive) | 94% (inactive) | -7% (inactive) | -9.09% (inactive) | 4.35% (inactive) | 18.1% (active) | 107% (inactive) | 0.05 (inactive) | 7% (inactive) | 37.7% (inactive)
CCOC(=O)C(NC(C)=O)C(O)c1ccc([N+](=O)[O-])cc1 (stereo unspecified) | 99.5% (inactive) | 105% (inactive) | 85.3% (inactive) | 124% (inactive) | 99.2% (inactive) | 57.3 | 211% (inactive) | -3.16% (inactive) | 103% (inactive) | 0% (inactive) | 4.84% (inactive) | -1.65% (inactive) | -1.89% (inactive) | 99.7% (inactive) | -0.21 (inactive) | 6% (inactive) | 32.8% (inactive)
CCCNC(C)C(=O)Nc1ccccc1C (stereo unspecified) | 100% (inactive) | 101% (inactive) | 101% (inactive) | 92.6% (inactive) | 103% (inactive) | 60.4 | 130% (inactive) | -15.8% (inactive) | 96.4% (inactive) | 2% (inactive) | 2.61% (inactive) | -0.33% (inactive) | 4.59% (inactive) | 102% (inactive) | -0.16 (inactive) | -3% (inactive) | -7.5% (inactive)
CC(C)CC(=O)NC(NC(=O)CC(C)C)c1cccc([N+](=O)[O-])c1 | 101% (inactive) | 102% (inactive) | 111% (inactive) | 100% (inactive) | 100% (inactive) | 60.1 | 118% (inactive) | 1.59% (inactive) | 118% (inactive) | 19% (inactive) | 3.17% (inactive) | 7.92% (inactive) | 3.51% (inactive) | 99% (inactive) | 0.09 (inactive) | 11% (inactive) | -8.96% (inactive)
CC(C(=O)O)c1ccc(-c2ccccc2)c(F)c1 (stereo unspecified) | 94.8% (inactive) | 104% (inactive) | 76.8% (inactive) | 128% (inactive) | 84.8% (inactive) | 66.4 | 1320% (inactive) | 1.62% (inactive) | 106% (inactive) | -1% (inactive) | -7.02% (inactive) | -9.46% (inactive) | -1.04% (inactive) | 103% (inactive) | 0.05 (inactive) | 1% (inactive) | 0.24% (inactive)
CCOc1ccc(NC2OC(C)C(O)C(O)C2O)c([N+](=O)[O-])c1 (stereo unspecified) | 101% (inactive) | 104% (inactive) | 97.8% (inactive) | 95.3% (inactive) | 102% (inactive) | 62.7 | 4580% (inactive) | -4.6% (inactive) | 102% (inactive) | 2% (inactive) | 5.64% (inactive) | -9.73% (inactive) | 2.76% (inactive) | 94.8% (inactive) | -0.01 (inactive) | -10% (inactive) | -2.69% (inactive)
COc1ccc(OC)c(NC2=C(Cl)C(=O)N(Cc3ccccc3)C2=O)c1 | 104% (inactive) | 105% (inactive) | 103% (inactive) | 103% (inactive) | 99.8% (inactive) | 59.3 | 98% (inactive) | 4.27% (inactive) | 99.4% (inactive) | 0% (inactive) | 3% (inactive) | 5.66% (inactive) | 2.16% (inactive) | 107% (inactive) | -0.075 (inactive) | 0% (inactive) | -11.9% (inactive)
FC(F)(F)c1ccc(-c2noc(CN3CCCN(C4CCCCC4)CC3)n2)cc1 | 100% (inactive) | 105% (inactive) | 101% (inactive) | 93.3% (inactive) | 101% (inactive) | 62.5 | 5350% (inactive) | -7.72% (inactive) | 89.3% (inactive) | -12% (inactive) | -4.45% (inactive) | -10.2% (inactive) | 3.31% (inactive) | 103% (inactive) | -0.14 (inactive) | -11% (inactive) | 33.5% (inactive)
OC12CCCCC1C(c1ccc3c(c1)OCO3)N(Cc1cccc(F)c1)CC2 (stereo unspecified) | 103% (inactive) | 90.9% (inactive) | 113% (inactive) | 94% (inactive) | 101% (inactive) | 61.7 | 234% (inactive) | -5.64% (inactive) | 97.9% (inactive) | 3% (inactive) | -6.32% (inactive) | 7.03% (inactive) | -0.75% (inactive) | 104% (inactive) | -0.01 (inactive) | 0% (inactive) | -10.5% (inactive)
CCOC(=O)C(=O)N1CCN(c2ccccc2OC)CC1 | 97.9% (inactive) | 112% (inactive) | 98.6% (inactive) | 94.8% (inactive) | 104% (inactive) | 64.7 | 175% (inactive) | -9.13% (inactive) | 98% (inactive) | 3% (inactive) | 3.6% (inactive) | 14.2% (inactive) | -4.83% (inactive) | 102% (inactive) | -0.125 (inactive) | 7% (inactive) | -8.96% (inactive)
